# Assay results from PubChem BioAssay AID687009 (National Center for Advancing Translational Sciences (NCATS), 2013).
# Records with an inconclusive call do not appear. Calls of active or inactive are those of the source. Calls follow the shape of the dose curve; as a rule, active = well fitted curve in the direction sought with a large enough effect; inconclusive = small, poorly fitted or top-dose-only effect, or another doubt; inactive = no such curve, though single readings can be large or run the other way.
# Biological target: Lysine-specific histone demethylase 1A (Homo sapiens) (UniProt O60341)
# Assay: qHTS Assay for Inhibitors of Human Jumonji Domain Containing 2E (JMJD2E): Counterscreen with LSD1
# Source text: The fine interplay among methylation states of several lysine residues on the tails of histone proteins is a major determinant of the transcriptional state of the associated DNA coding regions and is commonly referred to as the histone code. Histone lysine demethylases catalyze the removal of methyl groups from methylated lysine sidechains on histones H3 and H4, thus antagonizing the reactions catalyzed by histone lysine methyltransferases. […] In search for novel inhibitors of JMJD2E demethylase, a member of the largest set of histone demethylases belonging to the Fe(II) and 2-oxoglutarate oxygenase (2OG) superfamily, we performed a quantitative high-throughput screen (Inglese 2006) by using an assay which utilizes a trimethylated peptide substrate corresponding to a fragment of histone H3 (sequence ARKme3STGGK) with detection of the formaldehyde co-product in real time by a formaldehyde dehydrogenase (FDH) coupled reaction. […]
# The assay was performed in a buffer containing 10 mM HEPES, Na pH 7.5, 5 mM MgCl2, 50 mM KCl, 0.01% Nonidet P-40, and 0.1% BSA. […] The plate was then centrifuged at 1,000 rpm for 15 seconds, and the fluorescence intensity was recorded on a ViewLux High-throughput CCD imager (Perkin-Elmer) using standard TAMRA optics (525 nm excitation and 598 nm emission). The plate was then incubated for 30 min at room temperature, and a second read on the ViewLux was performed. […]
smiles,measurement,value
CN1CCN(c2cnc3c(O)ccc(C(=O)O)c3c2)CC1,outcome,inactive
